Data on 90 compounds can be found in PubChem BioAssay AID743258 (The Scripps Research Institute Molecular Screening Center, 2014).

The whole screen tested about 3,300 compounds, of which about 100 (3%) were called active. The list is a sample of the results. Unmarked numbers belong to inactive results. Rule as the data show it: active = inhibition above about 9.5%; inactive = the rest.

The test deals with 1-phosphatidylinositol 4,5-bisphosphate phosphodiesterase gamma-1 (Homo sapiens) (UniProt P19174). Put plainly: PLC-gamma1 enzyme inhibitors, counter-screen for PLC-beta3 inhibitor project, biochemical, fluorescence (AID 743258). As to conditions: purified PLC-gamma1, fluorogenic substrate, at 12.3 µM, hits give high values. (A counterscreen serves to expose hits that act by an unwanted route or on another target.)
Chain of 1-phosphatidylinositol 4,5-bisphosphate phosphodiesterase gamma-1 (Homo sapiens) (P19174 whole entry, looked up): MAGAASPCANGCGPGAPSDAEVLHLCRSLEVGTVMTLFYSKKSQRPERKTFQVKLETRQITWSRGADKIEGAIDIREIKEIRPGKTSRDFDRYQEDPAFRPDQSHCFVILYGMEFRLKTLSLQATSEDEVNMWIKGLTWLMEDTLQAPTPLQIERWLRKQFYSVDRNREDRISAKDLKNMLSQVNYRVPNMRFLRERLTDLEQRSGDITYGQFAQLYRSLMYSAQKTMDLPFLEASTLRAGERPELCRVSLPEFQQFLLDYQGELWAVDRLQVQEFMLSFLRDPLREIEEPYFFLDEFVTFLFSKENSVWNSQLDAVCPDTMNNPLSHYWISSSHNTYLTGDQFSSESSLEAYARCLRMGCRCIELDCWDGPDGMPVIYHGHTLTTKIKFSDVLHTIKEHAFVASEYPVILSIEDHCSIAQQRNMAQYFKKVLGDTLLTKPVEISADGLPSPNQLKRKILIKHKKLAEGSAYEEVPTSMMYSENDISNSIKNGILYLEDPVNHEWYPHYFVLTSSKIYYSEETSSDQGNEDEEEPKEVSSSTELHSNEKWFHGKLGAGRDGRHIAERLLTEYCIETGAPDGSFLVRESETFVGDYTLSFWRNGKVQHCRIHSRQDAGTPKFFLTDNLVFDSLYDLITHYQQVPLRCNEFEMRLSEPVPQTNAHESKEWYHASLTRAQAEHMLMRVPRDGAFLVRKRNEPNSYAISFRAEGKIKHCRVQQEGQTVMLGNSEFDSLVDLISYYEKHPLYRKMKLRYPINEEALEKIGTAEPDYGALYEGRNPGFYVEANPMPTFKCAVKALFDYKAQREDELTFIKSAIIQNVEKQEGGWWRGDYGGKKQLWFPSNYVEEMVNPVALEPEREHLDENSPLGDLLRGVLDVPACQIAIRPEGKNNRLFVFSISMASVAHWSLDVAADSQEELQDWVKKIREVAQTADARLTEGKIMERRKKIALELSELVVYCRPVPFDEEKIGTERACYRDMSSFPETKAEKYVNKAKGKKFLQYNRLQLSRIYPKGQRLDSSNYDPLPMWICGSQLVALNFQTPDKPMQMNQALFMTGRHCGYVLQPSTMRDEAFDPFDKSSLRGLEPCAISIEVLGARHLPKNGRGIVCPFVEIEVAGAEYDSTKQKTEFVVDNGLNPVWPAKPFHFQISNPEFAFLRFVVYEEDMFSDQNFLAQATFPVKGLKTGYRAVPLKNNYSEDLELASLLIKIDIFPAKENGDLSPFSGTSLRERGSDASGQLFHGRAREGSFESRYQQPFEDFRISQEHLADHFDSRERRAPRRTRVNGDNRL
A word on the inhibition: it is the change of the read-out against control, counted positive when it falls. Regarding `COc1ccc(CCNC(=O)COC(=O)Cc2ccccc2F)cc1`, the inhibition was -5.86%.
The value for `COc1ccc(-c2ccc(CN3C(CC(C)C)C(=O)N(Cc4cn(CC5CCCCC5)nn4)CCS3(=O)=O)cc2)cc1` (stereo not given) was 0.15%; that for `COc1ccc([N+](=O)[O-])cc1N(CC(O)Cn1nnc2ccccc21)S(=O)(=O)c1ccc(C)cc1` (stereo not given) was -0.66%.
As to `COCCNC(=O)C(c1ccc(O)cc1)N(C(=O)CCC(=O)Nc1nccs1)c1ccc(C)cc1` (stereo not given), the inhibition is 0.09%.
For the compound `CC(C)n1c(CN2CCN(Cc3ccccc3)CC2)nc2ccccc21`, the inhibition was -8.55%.
Turning to `CNC(=O)c1ccc(NC(=O)c2cccc(C(F)(F)F)c2)cc1`, the inhibition was -6.45%.
The value for `Cc1cc(NC(=O)c2ccc(F)cc2)ccc1NC(=O)c1ccco1` was -0.11%; that for `Cc1cccc(NC(=O)c2ccc3c(=O)n(CC4CCCO4)c(=S)[nH]c3c2)c1` (stereo not given) was -0.76%; that for `CCC[C@H]1CCCC/C=C\CCCC(=O)OCCN1C(=O)OC(C)(C)C` was 1.42%.
With `COc1ccc(/C(C)=N/N2CCOCC2)c(O)c1`, the inhibition was -16.2%.
To `Cc1nc(Nc2ccccc2C)c2cnn(C)c2n1` belongs -6.74%.
To `Cc1cc(C)c(NC(=O)CN2CCOCCOCCOCCOCC2)c(C)c1` belongs -2.06%.
The value for `OC(CNCC1CCCO1)Cn1c2ccc(Br)cc2c2cc(Br)ccc21` (stereo not given) was -8.03%; that for `O=C(Nc1cccc([N+](=O)[O-])c1)Nn1cnnc1` was 0.91%.
`C=CC1=C(C(=O)O)N2C(=O)[C@@H](NC(=O)/C(=N\OCC(=O)O)c3csc(N)n3)[C@H]2SC1`: the inhibition is 88.6% (active).
Turning to `CCOC(=O)Nc1ccc(NC(=O)OCC)cc1`, the inhibition was 5.66%.
Consider `CCOc1ccccc1C1CC(c2cccc(NS(C)(=O)=O)c2)=NN1C(=O)c1ccccc1` (stereo not given), for which the inhibition is -6.72%.
To `C[C@H](C(=O)N(C)c1ccccc1)[C@@H](O)c1ccc2ccccc2c1` belongs -5.46%; to `COC(=O)C[C@@H]1CC[C@@H]2[C@H](COc3ccc(NC(=O)c4cccc(F)c4)cc3C(=O)N2C)O1`, 6.24%.
To `COC(=O)N(C)C[C@@H]1OCc2cnnn2CCCC(=O)N([C@@H](C)CO)C[C@@H]1C` belongs -7.63%; to `CC1(C)CC(=O)C=C(NC2CC(C)(C)NC(C)(C)C2)C1`, -0.48%.
To `CS(=O)(=O)N(Cc1ccc(Cl)cc1)c1ccc(C(=O)NCCSCc2ccco2)cc1` belongs 0.35%; to `CC1(C(=O)NCc2ccccc2)CSCC(=O)N1CCCN1CCOCC1` (stereo not given), -9.79%; to `CC(C)(C)c1ccc(C(=O)Nc2cc(Cl)c(Br)cc2C(=O)O)cc1`, -7.48%.
In the case of `O=C1CS(=O)CN1c1ccc(Oc2ccccc2)cc1` (stereo not given), the inhibition was 24.1% (active).
With `Nc1nc(NCC(=O)O)nc(N2CCCCCC2)c1[N+](=O)[O-]`, the inhibition was 0.65%.
With `O=C1/C(=C\c2ccsc2)NC(=S)N1c1ccccc1`, the inhibition is -7.04%.
The value for `C=CCSC(CC)(CC)C(N)=O` was 2%.
To `Nn1cnnc1N/N=C/c1cc([N+](=O)[O-])c(Cl)cc1Cl` belongs -3.65%; to `CCOC(=O)[C@]12CCCC=C1N(CCCOC)C(=O)[C@@H]2CC(=O)N1CCOCC1`, -3.38%.
For `FC(F)(F)c1cnc(Oc2ccccc2-c2nnc(-c3ccc(Cl)cc3)o2)c(Cl)c1`, the inhibition is -5.48%.
To `N#Cc1c(NC(=O)C2CCCO2)sc2c1CCCCC2` (stereo not given) belongs -9.66%.
In the case of `O=C(C1CCCO1)N1CCN(C(=S)Nc2cccc(Cl)c2)CC1` (stereo not given), the inhibition is -5.73%.
Take `S=c1[nH]nc(-c2cccnc2)n1/N=C/C(Cl)=C\c1ccccc1`: the inhibition is -4.71%.
To `Cc1c(C#N)c2ncn(CC#N)c(=O)c2n1-c1ccccc1` belongs -8.35%.
To `Cc1cc2nc(SCCN3CCOCC3)[nH]c2cc1C` belongs -0.23%; to `C=CCOc1ccc(Cl)cc1CNCCCN1CCOCC1`, 2.7%; to `CCOC(=O)C1CCN(C(=O)c2ccccc2N(C)S(=O)(=O)c2ccccc2)CC1`, -3.46%.
The value for `CC(C)Cn1cnc2c1c(=O)n(CC(O)c1ccccc1)c(=O)n2CC(C)C` (stereo not given) was -3.61%; that for `CC1CCN(S(=O)(=O)c2ccc(S(=O)(=O)NCc3ccco3)cc2)CC1` was 0.59%.
Consider `CC(=O)C1=C(O)C(=O)N(c2cccnc2)C1c1ccc([N+](=O)[O-])cc1` (stereo not given), for which the inhibition is -4.99%.
`NC1=CC(=O)C(=O)c2cccnc21`: the inhibition was 0.29%.
On to `CN(C)S(=O)(=O)c1cccc(NC(=O)COC(=O)C2(c3ccccc3F)CCCC2)c1`, for which the inhibition is -1.97%.
Consider `O=C(NCCCN1CCCCC1)C1CC(=O)N(CCc2ccccc2)C1` (stereo not given), for which the inhibition was 0.03%.
The value for `Clc1ccc(C2[C@H]3CN(CC4CCCCC4)[C@H](c4ccccc4)C34CC2(c2cccnc2)C4)cn1` (stereo not given in full) was -4.79%; that for `O=C1N[C@@H](c2ccccc2)COC(=O)[C@H](Cc2ccc(F)cc2)C/C=C\C[C@@H]1CC(=O)N(CCO)Cc1ccccc1` was -2.05%.
The value for `O=C(/C=C/c1c(F)cccc1Cl)Nc1nn[nH]n1` was -8.5%; that for `O=C(CCNS(=O)(=O)c1ccc(Br)cc1)NCC1CCCO1` (stereo not given) was -3.55%; that for `O=C(C(c1ccccc1)c1ccccc1)N1CCN(CC(O)COc2ccccc2)CC1` (stereo not given) was 0.93%.
To `CN(C(=O)c1cccc(NC(=O)Cc2cccc([N+](=O)[O-])c2)c1)C1CCCCC1` belongs -5.4%; to `CC(=O)C12CC(C)=C(C)CC1CC1C3CCC4=CC(=O)CCC4(C)C3CCC12C` (stereo not given), -1.14%; to `CCOc1cccc(-c2nnc3sc(COc4ccc(OC)cc4)nn23)c1`, -4.31%.
Turning to `CCOc1ccc(CCNC(=O)COC(=O)CCS(=O)(=O)c2ccc(C)cc2)cc1OCC`, the inhibition is 1.09%.
To `COc1ccccc1CCNC(=O)CN1C(=O)NC2(CCCC2)C1=O` belongs 5.92%; to `COC(=O)NC1(C(F)(F)F)NC(=O)N(C2CCCCC2)C1=O` (stereo not given), -2.81%; to `NC1=NN(c2cccc(C(=O)O)c2)C(=O)C1`, -3.09%.
On to `CN(CC(=O)NC1CCCCC1)S(=O)(=O)c1ccc(Br)s1`, for which the inhibition is -5.25%.
To `C[C@]12c3[nH]c4ccc(Cl)cc4c3CCN1C(=O)[C@@H](CC(=O)NCCCn1ccnc1)C[C@@H]2C(=O)N1CCOCC1` belongs -7.65%.
The value for `O=c1c([N+](=O)[O-])cc(C(F)(F)F)cn1Cc1cccc(Cl)c1` was 8.36%.
As for `CCCCn1c(SCC(=O)N2CCCC2=O)nc2cc(S(N)(=O)=O)ccc21`, the inhibition was -2.51%.
In the case of `O=C(NCc1cccnc1)c1cc(C2CCCCN2C(=O)CCc2ccccc2)on1` (stereo not given), the inhibition was -6.35%.
The value for `N#C[C@]1(S(=O)(=O)c2ccccc2)C[C@@H]2ON=C(c3cccc(Br)c3)[C@@H]2C1` was -2.59%; that for `Cc1ccc(NC(=S)N(Cc2ccco2)C(C)c2cccs2)cc1` (stereo not given) was -3.86%.
In the case of `Cc1nc(-c2ccc(F)cc2)c(CC(=O)N2CCN(S(=O)(=O)c3ccc(F)cc3)CC2)s1`, the inhibition is -5.79%.
Regarding `Cc1ccc(-c2cn(S(=O)(=O)c3cccc([N+](=O)[O-])c3)nc2N)cc1`, the inhibition was -5.96%.
On to `Cc1ccc(C(=O)Nc2ccc(C)c(S(=O)(=O)N(C)C)c2)s1`, for which the inhibition is -0.35%.
For `Cc1cccc([C@@H]2[C@@H]3C(=O)N(Cc4ccccc4)C(=O)[C@@H]3[C@]3(Cc4ccc(Cl)cc4)C(=O)N(c4cccc(Cl)c4)C(=O)N23)c1`, the inhibition was 3.36%.
The value for `Cc1ccc(S(=O)(=O)N2CCCCC2)cc1NC(=O)CCNC(=O)c1ccccc1` was -4.84%; that for `O=S(=O)(Nc1ccc(Oc2ncccn2)c(Cl)c1)c1ccc(F)cc1` was -6.2%; that for `Cc1ccc(S(=O)(=O)Cn2nnnc2CN2CCN(Cc3ccc4c(c3)OCO4)CC2)cc1` was 0.94%.
On to `CCC1CCCCN1C(=O)CSc1nc(C)cc(C)n1` (stereo not given), for which the inhibition is -6.45%.
Regarding `CCc1c(C)n([O-])c2c([n+]1=O)CCCCC2`, the inhibition is -5.96%.
To `CCOc1ccccc1NC(=O)c1cccnc1` belongs -8.44%; to `CCN(CC)Cc1csc2ccc(Br)cc12`, -2.99%.
In the case of `CN(C)/C=C(/C(=O)c1ccc(Cl)cc1)S(=O)(=O)c1ccccc1`, the inhibition was -4.31%.
In the case of `COc1ccccc1C(=O)Nc1cccc(C(=O)N2CCOCC2)c1`, the inhibition was -6.49%.
To `O=[N+]([O-])c1cc(C(F)(F)F)ccc1NN=C1CCCC1` belongs 8.96%.
Regarding `Cc1cc(NC(=O)CN2C(=O)NC(CC(C)C)C2=O)no1` (stereo not given), the inhibition was -4.65%.
The value for `C/C(CC(C)C)=N\Oc1nc(C)cc(C)n1` was -8.49%.
To `O=C(CSc1nnc(-c2ccncc2)n1C1CCCCC1)Nc1ccccc1` belongs -6.62%; to `O=C(c1ccc2c(c1)OCO2)N1CCNc2ccccc2C1`, -5.39%.
As to `Cc1ccc(C23CC4CC(CC(C(=O)NCC(=O)O)(C4)C2)C3)cc1`, the inhibition is 9.94% (active).
To `C=CCN(c1ccc(Cl)cc1)S(=O)(=O)c1cccc(C(=O)OCC(=O)N(C)C)c1` belongs -6.25%; to `COc1ccc(S(=O)(=O)N2CCC(C(=O)OCC(=O)c3ccccc3)CC2)cc1[N+](=O)[O-]`, 8.79%.
The value for `C=CCn1c(SCn2nnc3ccccc3c2=O)nnc1-c1ccc(Cl)cc1` was -4%.
The value for `CC1(C)CC(=O)C=C(NCCN2CCNCC2)C1` was -10.6%; that for `CCC1S/C(=N/N=C/c2ccco2)NC1=O` (stereo not given) was -2.12%.
As to `CC(C)C(NC(=O)C1CCC(C(C)(C)C)CC1)C(=O)NCCCN1CCCCC1` (stereo not given), the inhibition was 8.08%.
As for `CC(=O)c1c(C)[nH]c(C(=O)OCC(=O)Nc2cc(S(=O)(=O)N3CCCCC3)ccc2C)c1C`, the inhibition is -5.44%.
The value for `Cc1nc2ccccc2nc1CC(O)(c1ccccc1)c1ccccc1` was 1.82%.
